Measured values taken from PubChem BioAssay.
A number with no mark means an inactive call.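 The calls were made as follows, unless noted: active = viability increase at or above a cutoff of the median across tested compounds plus 3 SD (cut at about 8.5% in these data, passing the limit was not always enough); inconclusive = some gains above the cutoff, reason not given; inactive = the rest.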 Results filed as inconclusive are left out.

experiment: viability gain of MRP-1-high H69AR cells under doxorubicin, pilot screen, MRP-1 activator project, CellTiter-Glo, duplicate (AID 807); details: H69AR viability with doxorubicin, CellTiter-Glo luminescence; at 10 µM; hits give high values;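 also: compound pretreatment 18-22 h then 72 h combined with doxorubicin; 0% = doxorubicin alone and 100% = vehicle without doxorubicin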

Row | Structure (SMILES) | viability increase [%]
1 | CCN1C(=O)c2ccccc2Sc2ccc(C(=O)NCCN3CCOCC3)cc21 | -0.43
2 | COc1cccc(-n2c(Cc3cc(=O)[nH]c(=O)[nH]3)nnc2SCC(=O)Nc2ccccc2)c1 | -0.3
3 | CC1CCCCN1C(=O)c1ccccc1NC(=O)c1ccco1 (stereo not given) | -2.69
4 | CC1(C)CC(=O)C=C(NCCN2CCN(C(=O)Nc3ccc(Cl)c(Cl)c3)CC2)C1 | -3.81
5 | COc1ccccc1C(=O)Nc1nnc(-c2ccc(Cl)cc2)o1 | -1.3
6 | CCOC(=O)c1cc2c(=O)n3ccccc3nc2n(C(C)C)c1=NC(=O)c1ccncc1 | -1.27
7 | CCOc1ccc(OCC)c(NC(=O)CN2CCC(NC(=O)c3cccc(F)c3)CC2)c1 | -4.87
8 | CC(C)c1nnc(NC(=O)CCN2C(=O)c3ccccc3C2=O)s1 | 0.32
9 | CCOC(=O)C1Cn2c(nc3c(c2=O)C(C)(CC)Cc2ccccc2-3)S1 (stereo not given) | -2.18
10 | O=C(CCCCn1c(=O)[nH]c2ccccc2c1=O)NC1CCN(Cc2ccccc2)CC1 | -0.32
11 | COCCNC(=O)C1CC(=O)N(c2ccc(F)c(Cl)c2)C1 (stereo not given) | 0.07
12 | Cc1ccc2oc(=O)c3cnn(CC(=O)N4CCCCCC4)c3c2c1 | -3.69
13 | Cc1onc(-c2ccccc2Cl)c1C(=O)N1CCCCC1C(=O)O (stereo not given) | -1.22
14 | Cc1c(Cl)cccc1NC(=O)CN1C(=O)CSc2ncccc21 | -1.13
15 | Cc1cnc(C(=O)OCC(=O)Nc2ccc(Cl)cc2)cn1 | -2.99
16 | Cc1cc(C)nc(N(C#N)Cc2ccccc2Cl)n1 | -3.71
17 | CC(C)(C)c1nnc2sc(SCC(=O)c3cccs3)nn2c1=O | -6
18 | COCCNC(=O)CN(c1cc(C(F)(F)F)ccc1Cl)S(C)(=O)=O | -0.83
19 | O=C(O)Cc1ccc(NC(=O)C2CCCCC2C(=O)O)cc1 (stereo not given) | 0.06
20 | Cn1c(=O)c2c(nc(CN3CCN(Cc4ccccc4)CC3)n2Cc2ccccc2)n(C)c1=O | -0.85

Row | Structure (SMILES) | viability increase [%]
21 | CCCCCOC(=O)Cn1c(=O)oc2ccccc21 | -1.13
22 | COc1ccccc1S(=O)(=O)Cc1ccc(C(=O)NCCN(C)C)o1 | -0.73
23 | COc1ccc(OC)c2c1CC(C)(C)NC2=O | -0.54
24 | CCN1CCN(CCNC(=O)CS(=O)(=O)Cc2nc(-c3ccc(C)cc3)oc2C)CC1 | 0.44
25 | CCN1CCN(CC(=O)Nc2cccc(C)c2C)C(=O)C1=O | -0.73
26 | O=C(O)CC1SC(=Nc2ccccc2)N(c2ccccc2)C1=O (stereo not given) | -1.21
27 | O=S(=O)(NCCN1CCCC1)c1cccc2cccnc12 | -2.62
28 | CCCCOC(=O)CCc1n[nH]c(=O)[nH]c1=O | -1.14
29 | COc1ccc(OC)c(S(=O)(=O)NCCc2cn3ccsc3n2)c1 | -2.28
30 | c1ccc(N2CCOCC2)c(Nc2nc3ccccc3n3cnnc23)c1 | -2.57
31 | COc1cc(OC)cc(C(=O)OCn2nnc3ccccc3c2=O)c1 | -0.87
32 | CCn1c(C(=O)N2CCc3ccccc3C2)cc2sccc21 | -0.05
33 | CC(=O)Nc1ccc(NC(=O)CCC(=O)NCCO)cc1 | -0.28
34 | COCCNC(=O)c1cc2c(-c3ccc(Cl)cc3)nn(C)c2s1 | -6
35 | CCn1c(=NC(=O)CSC(C)=O)sc2cc(OC)ccc21 | -5.19
36 | O=C(Cc1n[nH]c(=O)c2ccccc12)NCc1ccccn1 | -0.08
37 | O=C(Nc1ccc(-c2nc3cccnc3s2)cc1)c1ccc(Br)o1 | 3.03
38 | CCOC(=O)Cn1c(=O)oc2cc(S(=O)(=O)Nc3cccc(C)c3)ccc21 | -0.66
39 | COc1ccc(C2=NOC(C(=O)N3CCN(c4ccccc4OC)CC3)C2)cc1 (stereo not given) | 2.8
40 | Cc1cccc(C)c1N1C(=O)c2ccccc2C1=O | -1.87

experiment: growth suppression of beta-catenin knockout HCT116, pilot screen, human colon tumor cells (AID 823;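 active = cell viability at or below a set limit in both duplicate runs, the limit being the all-compound median minus 4 SD, cut at about 23% in these data, passing the limit was not always enough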;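 also: 0% = wells killed by 20 µM Hyamine and 100% = untreated DMSO cell wells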); details: CellTiter-Glo, 60 h, at 10 µM, hits give low values

Row | Structure (SMILES) | viability [%]
41 | CCN1C(=O)c2ccccc2Sc2ccc(C(=O)NCCN3CCOCC3)cc21 | 110
42 | COc1cccc(-n2c(Cc3cc(=O)[nH]c(=O)[nH]3)nnc2SCC(=O)Nc2ccccc2)c1 | 107
43 | CC1CCCCN1C(=O)c1ccccc1NC(=O)c1ccco1 (stereo not given) | 94.7
44 | CC1(C)CC(=O)C=C(NCCN2CCN(C(=O)Nc3ccc(Cl)c(Cl)c3)CC2)C1 | 94.8
45 | COc1ccccc1C(=O)Nc1nnc(-c2ccc(Cl)cc2)o1 | 103
46 | CCOC(=O)c1cc2c(=O)n3ccccc3nc2n(C(C)C)c1=NC(=O)c1ccncc1 | 98.3
47 | CCOc1ccc(OCC)c(NC(=O)CN2CCC(NC(=O)c3cccc(F)c3)CC2)c1 | 77.5
48 | CC(C)c1nnc(NC(=O)CCN2C(=O)c3ccccc3C2=O)s1 | 104
49 | CCOC(=O)C1Cn2c(nc3c(c2=O)C(C)(CC)Cc2ccccc2-3)S1 (stereo not given) | 82.1
50 | O=C(CCCCn1c(=O)[nH]c2ccccc2c1=O)NC1CCN(Cc2ccccc2)CC1 | 91.4
51 | COCCNC(=O)C1CC(=O)N(c2ccc(F)c(Cl)c2)C1 (stereo not given) | 105
52 | Cc1ccc2oc(=O)c3cnn(CC(=O)N4CCCCCC4)c3c2c1 | 82.8
53 | Cc1onc(-c2ccccc2Cl)c1C(=O)N1CCCCC1C(=O)O (stereo not given) | 96.6
54 | Cc1c(Cl)cccc1NC(=O)CN1C(=O)CSc2ncccc21 | 97.6
55 | Cc1cnc(C(=O)OCC(=O)Nc2ccc(Cl)cc2)cn1 | 101
56 | Cc1cc(C)nc(N(C#N)Cc2ccccc2Cl)n1 | 99.7
57 | CC(C)(C)c1nnc2sc(SCC(=O)c3cccs3)nn2c1=O | 71.1
58 | COCCNC(=O)CN(c1cc(C(F)(F)F)ccc1Cl)S(C)(=O)=O | 99.9
59 | O=C(O)Cc1ccc(NC(=O)C2CCCCC2C(=O)O)cc1 (stereo not given) | 95.5
60 | Cn1c(=O)c2c(nc(CN3CCN(Cc4ccccc4)CC3)n2Cc2ccccc2)n(C)c1=O | 85.6

Row | Structure (SMILES) | viability [%]
61 | CCCCCOC(=O)Cn1c(=O)oc2ccccc21 | 90.3
62 | COc1ccccc1S(=O)(=O)Cc1ccc(C(=O)NCCN(C)C)o1 | 106
63 | COc1ccc(OC)c2c1CC(C)(C)NC2=O | 88.3
64 | CCN1CCN(CCNC(=O)CS(=O)(=O)Cc2nc(-c3ccc(C)cc3)oc2C)CC1 | 87.2
65 | CCN1CCN(CC(=O)Nc2cccc(C)c2C)C(=O)C1=O | 99
66 | O=C(O)CC1SC(=Nc2ccccc2)N(c2ccccc2)C1=O (stereo not given) | 98.1
67 | O=S(=O)(NCCN1CCCC1)c1cccc2cccnc12 | 99.8
68 | CCCCOC(=O)CCc1n[nH]c(=O)[nH]c1=O | 99.8
69 | COc1ccc(OC)c(S(=O)(=O)NCCc2cn3ccsc3n2)c1 | 105
70 | c1ccc(N2CCOCC2)c(Nc2nc3ccccc3n3cnnc23)c1 | 66.3
71 | COc1cc(OC)cc(C(=O)OCn2nnc3ccccc3c2=O)c1 | 101
72 | CCn1c(C(=O)N2CCc3ccccc3C2)cc2sccc21 | 84.1
73 | CC(=O)Nc1ccc(NC(=O)CCC(=O)NCCO)cc1 | 90.8
74 | COCCNC(=O)c1cc2c(-c3ccc(Cl)cc3)nn(C)c2s1 | 64.6
75 | CCn1c(=NC(=O)CSC(C)=O)sc2cc(OC)ccc21 | 64.1
76 | O=C(Cc1n[nH]c(=O)c2ccccc12)NCc1ccccn1 | 103
77 | O=C(Nc1ccc(-c2nc3cccnc3s2)cc1)c1ccc(Br)o1 | 105
78 | CCOC(=O)Cn1c(=O)oc2cc(S(=O)(=O)Nc3cccc(C)c3)ccc21 | 65.5
79 | COc1ccc(C2=NOC(C(=O)N3CCN(c4ccccc4OC)CC3)C2)cc1 (stereo not given) | 99.9
80 | Cc1cccc(C)c1N1C(=O)c2ccccc2C1=O | 105
